# Laboratory results: the supplement of paper PMC8728848
# The sample as a whole holds a higher share of the strongest signals than the screen did.
# B1: X56-1 (Clostridium perfringens), P26831 (protein)
# chain: MGSSHHHHHHSSGLVPRGSHMASDPNRIIATYISNRQDAPTGNPDNIFDNNASTELVYKNPNRIDVGTYVGVKYSNPITLNNVEFLMGANSNPNDTMQKAKIQYTVDGREWIDLEEGVEYTMPGAIKVENLDLKVRGVRLIATEARENTWLGVRDINVNKKEDSNSGVEF
# Columns and labels:
# Test in all cases: glycan array binding signal (z-score within array); higher = stronger binding
# Conditions in all cases: glycan notation: IUPAC condensed, linker removed
# [1] = biological target: Fuc(a1-2)Gal(b1-3)GalNAc(b1-3)Gal
# Summary of the method: (§1)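 Columns mapping to the same glycan were averaged after glycan names were converted to IUPAC-condensed notation. The data come from 3228 arrays in the Consortium for Functional Glycomics database, limited to those with an available protein sequence. Binding is reported as a within-array Z-score averaged across arrays of one protein sequence and across linkers.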
# [2] = biological target: Fuc(a1-2)Gal(b1-3)GalNAc(b1-3)Gal(b1-4)Glc
# Summary of the method: as §1
# [3] = biological target: Fuc(a1-2)Gal(b1-4)[Fuc(a1-3)]GlcNAc
# Summary of the method: as §1
# [4] = biological target: Fuc(a1-3)GlcNAc
# Summary of the method: as §1
# [5] = biological target: Gal(b1-3)GalNAc(b1-3)Gal(b1-4)GlcNAc
# Summary of the method: as §1
# [6] = biological target: Gal(b1-4)GlcNAc(b1-2)Man(a1-3)[Gal(b1-4)GlcNAc(b1-2)Man(a1-6)]Man(b1-4)GlcNAc(b1-4)GlcNAc
# Summary of the method: as §1
# [7] = biological target: Gal3S6S(b1-4)GlcNAc
# Summary of the method: as §1
# [8] = biological target: GlcNAc(b1-3)Gal(b1-3)GalNAc
# Summary of the method: as §1
# [9] = biological target: GlcNAc(b1-3)Gal(b1-4)Glc
# Summary of the method: as §1
# [10] = biological target: GlcNAc(b1-3)Gal(b1-4)GlcNAc(b1-3)Gal(b1-4)GlcNAc
# Summary of the method: as §1
# [11] = biological target: GlcNAc(b1-3)[GlcNAc(b1-6)]GlcNAc
# Summary of the method: as §1
# [12] = biological target: GlcNAc(b1-4)Gal(b1-4)GlcNAc
# Summary of the method: as §1
# [13] = biological target: Man(a1-2)Man(a1-3)[Man(a1-3)[Man(a1-6)]Man(a1-6)]Man(b1-4)GlcNAc(b1-4)GlcNAc
# Summary of the method: as §1
# [14] = biological target: Man(a1-3)[Man(a1-6)]Man
# Summary of the method: as §1
# [15] = biological target: Neu5Ac(a2-3)Gal(b1-4)GlcNAc(b1-3)Gal(b1-4)GlcNAc
# Summary of the method: as §1
# [16] = biological target: Neu5Ac(a2-3)Gal(b1-4)[Fuc(a1-3)]GlcNAc6S
# Summary of the method: as §1
# [17] = biological target: Neu5Ac(a2-3)GalNAc
# Summary of the method: as §1
# [18] = biological target: Neu5Ac(a2-3)[GalNAc(b1-4)]Gal(b1-4)Glc
# Summary of the method: as §1
# [19] = biological target: Neu5Ac(a2-6)Gal(b1-4)GlcNAc(b1-2)Man(a1-3)[Neu5Ac(a2-6)Gal(b1-4)GlcNAc(b1-2)Man(a1-6)]Man(b1-4)GlcNAc(b1-4)GlcNAc
# Summary of the method: as §1
# [20] = biological target: Neu5Ac(a2-6)Gal(b1-4)GlcNAc6S
# Summary of the method: as §1
# [21] = biological target: Neu5Ac(a2-8)Neu5Ac(a2-3)Gal(b1-4)Glc
# Summary of the method: as §1
binder,measurement,setting,value
B1,glycan array binding signal (z-score),[1],0.726
same,glycan array binding signal (z-score),[2],0.136
same,glycan array binding signal (z-score),[3],0.085
same,glycan array binding signal (z-score),[4],-0.245
same,glycan array binding signal (z-score),[5],0.197
same,glycan array binding signal (z-score),[6],5.94
same,glycan array binding signal (z-score),[7],-0.196
same,glycan array binding signal (z-score),[8],0.035
same,glycan array binding signal (z-score),[9],-0.355
same,glycan array binding signal (z-score),[10],-0.172
same,glycan array binding signal (z-score),[11],-0.276
same,glycan array binding signal (z-score),[12],-0.371
same,glycan array binding signal (z-score),[13],-0.387
same,glycan array binding signal (z-score),[14],-0.231
same,glycan array binding signal (z-score),[15],9.11
same,glycan array binding signal (z-score),[16],1.06
same,glycan array binding signal (z-score),[17],-0.264
same,glycan array binding signal (z-score),[18],-0.338
same,glycan array binding signal (z-score),[19],-0.264
same,glycan array binding signal (z-score),[20],-0.039
same,glycan array binding signal (z-score),[21],0.954
